Results taken from PubChem BioAssay (NCATS).
Results filed as inconclusive are left out. Active and inactive are the calls of the source. Unless noted, calls come from the whole dose curve; as a rule, active = well fitted inhibition curve with a large enough effect; inconclusive = small, poorly fitted or top-dose-only effect; inactive = flat fitted curve, though single readings scatter.

system: not listed separately; assay: qHTS drug screen for cell cycle checkpoint inhibitors in PARPi-resistant BRCA-mutant ovarian cancer cell lines. (AID 1963452; calls by dose curve); details: PEO1/OlaR viability, CellTiter-Glo luminescence, 96 h; stronger effect = lower value
In short: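 PEO1, PEO4 and PEO1/OlaR ovarian cancer cells, 600 per well, exposed 96 h at 37C to a dilution series. Viability read by CellTiter-Glo luminescence, normalized to DMSO and empty wells; activity summarized as Z-AUC.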

| SMILES | Z-AUC |
| --- | --- |
| CC(=O)c1c(O)c(C)c(O)c(Cc2c(O)c3c(c(C(=O)/C=C/c4ccccc4)c2O)OC(C)(C)C=C3)c1O | 1.03 (inactive) |
| C[C@]12CC[C@H]3[C@@H](CC[C@@]45O[C@@H]4C(O)=C(C#N)C[C@]35C)[C@@H]1CC[C@@H]2O | 0.0842 (inactive) |
| C=C[C@H]1CN2CC[C@H]1C[C@@H]2[C@@H](O)c1ccnc2ccccc12 | 1.32 (inactive) |
| C/C(O)=C(\C#N)C(=O)Nc1cc(Br)ccc1Br | -0.13 (inactive) |
| CC1=C2C[C@H]3[C@@H](CC=C4C[C@@H](O)CC[C@@]43C)[C@@H]2CC[C@]12O[C@@H]1C[C@H](C)CN[C@H]1[C@H]2C | -0.41 (inactive) |

same assay, conditions: PEO1/OlaR viability, CellTiter-Glo luminescence, 96 h; measured here: PEO1 parental Z-AUC; stronger effect = lower value

| SMILES | Z-AUC |
| --- | --- |
| CC(=O)c1c(O)c(C)c(O)c(Cc2c(O)c3c(c(C(=O)/C=C/c4ccccc4)c2O)OC(C)(C)C=C3)c1O | 0.667 |
| C[C@]12CC[C@H]3[C@@H](CC[C@@]45O[C@@H]4C(O)=C(C#N)C[C@]35C)[C@@H]1CC[C@@H]2O | 0.943 |
| C=C[C@H]1CN2CC[C@H]1C[C@@H]2[C@@H](O)c1ccnc2ccccc12 | 0.858 |
| C/C(O)=C(\C#N)C(=O)Nc1cc(Br)ccc1Br | 0.336 |
| C/C(=C\c1csc(C)n1)[C@@H]1C[C@@H]2O[C@]2(C)CCC[C@H](C)[C@H](O)[C@@H](C)C(=O)C(C)(C)[C@@H](O)CC(=O)O1 | -2.7 |
| CC1=C2C[C@H]3[C@@H](CC=C4C[C@@H](O)CC[C@@]43C)[C@@H]2CC[C@]12O[C@@H]1C[C@H](C)CN[C@H]1[C@H]2C | -0.348 |

same assay, conditions: PEO1/OlaR viability, CellTiter-Glo luminescence, 96 h; measured here: PEO4 Z-AUC; stronger effect = lower value

| SMILES | Z-AUC |
| --- | --- |
| CC(=O)c1c(O)c(C)c(O)c(Cc2c(O)c3c(c(C(=O)/C=C/c4ccccc4)c2O)OC(C)(C)C=C3)c1O | 0.636 |
| C[C@]12CC[C@H]3[C@@H](CC[C@@]45O[C@@H]4C(O)=C(C#N)C[C@]35C)[C@@H]1CC[C@@H]2O | 0.794 |
| C=C[C@H]1CN2CC[C@H]1C[C@@H]2[C@@H](O)c1ccnc2ccccc12 | 1.06 |
| C/C(O)=C(\C#N)C(=O)Nc1cc(Br)ccc1Br | 0.627 |
| C/C(=C\c1csc(C)n1)[C@@H]1C[C@@H]2O[C@]2(C)CCC[C@H](C)[C@H](O)[C@@H](C)C(=O)C(C)(C)[C@@H](O)CC(=O)O1 | -2.48 |
| CC1=C2C[C@H]3[C@@H](CC=C4C[C@@H](O)CC[C@@]43C)[C@@H]2CC[C@]12O[C@@H]1C[C@H](C)CN[C@H]1[C@H]2C | -0.0838 |

system: not listed separately; assay: qHTS profiling for inhibitors of Plasmodium falciparum proliferation (AID 504749); note: nearly all actives have a fitted effect of over 60% in size; note: potency is the fitted concentration of half-maximal effect;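 for activity, negative = inhibition: 0% = DMSO vehicle and full inhibition = artemisinin control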; details: P. falciparum in erythrocytes, SYBR Green DNA, 72 h; at 28.7 µM (top of the series); parasite line A
In short: (§1)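 Quantitative HTS: compounds pinned into medium, infected erythrocytes added (0.3% parasitemia, 2.5% hematocrit), 72 h culture at 37 C under 5% CO2. Saponin/Triton lysis with SYBR Green I, overnight RT, then fluorescence read.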

| SMILES | activity, negative = inhibition |
| --- | --- |
| O=C1CN=C(c2ccccc2)c2cc(Cl)ccc2N1CC1CC1 | -5.97% (inactive) |
| O=C/C=C/c1ccccc1 | 8.58% (inactive) |
| CNC(C)C(O)c1ccc(O)cc1 (centres undefined) | 5.26% (inactive) |
| CCCC(=O)OC(C(Cl)(Cl)Cl)P(=O)(OC)OC (centres undefined) | -16.7% (inactive) |
| O=Cc1ccco1 | -15.5% (inactive) |

same assay, conditions: P. falciparum in erythrocytes, SYBR Green DNA, 72 h; at 28.7 µM (top of the series); parasite line B

| SMILES | activity, negative = inhibition |
| --- | --- |
| O=C1CN=C(c2ccccc2)c2cc(Cl)ccc2N1CC1CC1 | -9.8% (inactive) |
| O=C/C=C/c1ccccc1 | -11% (inactive) |
| CNC(C)C(O)c1ccc(O)cc1 (centres undefined) | -1.7% (inactive) |
| CCCC(=O)OC(C(Cl)(Cl)Cl)P(=O)(OC)OC (centres undefined) | -35.8% (inactive) |
| O=Cc1ccco1 | 9.74% (inactive) |

system: 3D7; assay: as above; details: P. falciparum in erythrocytes, SYBR Green DNA, 72 h; series mostly up to 28.7 µM; activity, negative = inhibition: at the top concentration
In short: as §1

| SMILES | activity, negative = inhibition | Potency |
| --- | --- | --- |
| O=C/C=C/c1ccccc1 | 2.25% (inactive) | – |
| CNC(C)C(O)c1ccc(O)cc1 (centres undefined) | 2.96% (inactive) | – |
| C/C(=C\c1csc(C)n1)[C@@H]1C[C@@H]2O[C@]2(C)CCC[C@H](C)[C@H](O)[C@@H](C)C(=O)C(C)(C)[C@@H](O)CC(=O)O1 | – | 3.2 nM (active) |
| O=Cc1ccco1 | 1.49% (inactive) | – |

system: 7G8; assay: as above; details: P. falciparum in erythrocytes, SYBR Green DNA, 72 h; series mostly up to 28.7 µM; activity, negative = inhibition: at the top concentration
In short: as §1

| SMILES | activity, negative = inhibition |
| --- | --- |
| O=C/C=C/c1ccccc1 | 10% (inactive) |
| CNC(C)C(O)c1ccc(O)cc1 (centres undefined) | -4.32% (inactive) |
| O=Cc1ccco1 | -10.3% (inactive) |
